# High-throughput results deposited in PubChem by National Center for Advancing Translational Sciences (NCATS).
# Gal4-VP16 FLuc = inhibits Gal4-VP16 luciferase reporter, ROR gamma counter-screen. AID 2546. Drosophila S2 Gal4-VP16 UAS-luciferase, luminescence, 20 h. Potency, µM (top dose mostly 53.6 µM), for inactives: at the top dose activity, negative = inhibition, most hits filed as inhibitors. hit rate 3.5% among 310,000;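 note: Gal4-VP16 expression switched on by copper sulfate through the metallothionein promoter; potency is the fitted concentration of half-maximal effect; nearly all actives have a fitted effect of over 50% in size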
# IL1B secr inh = inhibitors of inflammasome signaling (IL-1 beta secretion). THP-1 LPS/ATP IL-1B secretion, AlphaLISA, 16 h; stronger effect = lower value. activity change, % at 57.5 µM. hit rate 4.7% among 360,000; in the data active = activity change below about -50%; inconclusive = mostly about -30% to -49%
#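 Secreted IL-1B measured by AlphaLISA bead assay after 16 h compound exposure of THP-1 cells; compounds (final up to 57.5 uM) added 1 h before LPS (250 ng/mL) and ATP (1.25 mM) stimulation; lower signal means less secretion.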
# TDP1 cell noCPT = qHTS for Inhibitors of human tyrosyl-DNA phosphodiesterase 1 (TDP1): qHTS in cells in absence of CPT; DT40 Tdp1-/- hTDP1 cells, no CPT, ATP luminescence, 48 h; AID 686978, 2013; hit rate 15% among 420,000; Potency, µM (highest dose often 46.2 µM), inactives show at the highest dose activity change, negative = growth inhibition, hits mostly inhibitors; note: potency is the fitted concentration of half-maximal effect; nearly all actives have a fitted effect of over 55% in size
#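 Growth of hTDP1-complemented DT40 Tdp1-knockout cells is measured by ATP luminescence after at least 48 hr compound exposure at 37 °C, with DMSO substituting for the 20 nM CPT used in the parallel screen.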
# RORgamma inh = inhibitors of mouse ROR gamma transcriptional activity | P51450 | Drosophila S2 Gal4-RORgamma UAS-luciferase reporter, 20 h | Potency, µM (top dose mostly 53.6 µM), without a hit: top-dose activity change, negative = inhibition, usual class: inhibitors | hit rate 5.4% among 310,000 | AID 2551; note: potency is the fitted concentration of half-maximal effect; nearly all actives have a fitted effect of over 60% in size
# Target sequence (P51450 whole entry, looked up, the tested form may be a part): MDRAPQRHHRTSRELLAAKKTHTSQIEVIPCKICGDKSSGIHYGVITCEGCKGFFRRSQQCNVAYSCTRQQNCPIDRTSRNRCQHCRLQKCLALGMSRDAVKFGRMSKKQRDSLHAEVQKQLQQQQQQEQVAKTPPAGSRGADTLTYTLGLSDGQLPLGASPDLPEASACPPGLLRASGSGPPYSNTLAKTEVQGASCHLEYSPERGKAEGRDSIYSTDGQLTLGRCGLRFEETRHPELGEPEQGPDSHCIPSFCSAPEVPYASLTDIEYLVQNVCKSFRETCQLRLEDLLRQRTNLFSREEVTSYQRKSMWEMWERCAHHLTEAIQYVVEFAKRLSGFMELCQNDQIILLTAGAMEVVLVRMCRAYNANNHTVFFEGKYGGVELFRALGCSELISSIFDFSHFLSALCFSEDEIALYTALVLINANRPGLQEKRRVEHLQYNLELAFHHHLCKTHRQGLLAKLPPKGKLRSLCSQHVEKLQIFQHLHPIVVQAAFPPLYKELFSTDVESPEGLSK
#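 Luminescence from a UAS-regulated Photinus luciferase reporter in stably transfected Drosophila Schneider cells is measured; decreased signal marks ROR gamma inhibition. Fusion expression is induced by 700 uM copper sulfate for 20 hr.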
# LDHA inh = inhibitors of human lactate dehydrogenase A; AID 1347041; purified LDHA, NADH/diaphorase-resazurin fluorescence; stronger effect = lower value; P00338; hit rate 0.15% among 480,000; activity change, % (values are at about 110 or 230 µM); in the data active = activity change below about -30%; inconclusive = mostly about -25% to -30%;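 note: plate controls were DMSO wells for no effect and wells without enzyme for full effect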
#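 Human LDH5 (2 nM) was incubated with 0.06 mM NADH and 0.2 mM pyruvate for 5 min at room temperature in Tris pH 7.4. Remaining NADH was coupled through diaphorase/resazurin, and resorufin fluorescence was read at 0 and 20 min.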
# TDP1 cell CPT = growth inhibition of DT40 Tdp1-/-;hTDP1 cells with camptothecin (screen for TDP1 inhibitors). chicken DT40 Tdp1-/-;hTDP1 cells + 20 nM CPT, ATP luminescence, 48 h. Potency, µM (highest dose often 46.2 µM), inactives show top-dose activity change, negative = growth inhibition, most hits filed as inhibitors. hit rate 12% among 420,000. AID 686979; note: potency is the fitted concentration of half-maximal effect; nearly all actives have a fitted effect of over 55% in size
#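 Chicken DT40 Tdp1-/- cells complemented with human TDP1, 400 cells/well, exposed to compounds plus 20 nM camptothecin for at least 48 h at 37 C; viability read as ATP content by CellTiter-Glo luminescence.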
# * hit, by the source's call; ? = inconclusive; · = no result shown; [ ] = dose if it differs, or a comment. Only some compounds are listed: those with a hit (about 18% of all), similar ones and a draw of the others. Unless noted, calls come from the whole dose curve; as a rule, active = well fitted curve in the direction sought with a large enough effect; inconclusive = small, poorly fitted or top-dose-only effect, or another doubt; inactive = no such curve, though single readings can be large; an effect the other way counts as inactive or inconclusive. Unless noted, % is set by controls: 0 for no effect and ±100 for the full control effect.
SMILES,Gal4-VP16 FLuc,IL1B secr inh,TDP1 cell noCPT,RORgamma inh,LDHA inh,TDP1 cell CPT
CC(OC(=O)Cn1cnc2c1c(=O)n(C)c(=O)n2C)C(=O)Nc1cccc(C#N)c1 (stereo not drawn),·,·,·,·,-5,·
COc1ccc(C(=O)Nc2cccc(S(=O)(=O)N3CCCC3)c2)cc1S(=O)(=O)N1CCOCC1,·,7,?,·,-3,?
Cc1cc(S(=O)(=O)Nc2ccc3oc4c(c3c2)CCCC4)ccc1Cl,·,·,23µM*,·,-1,21µM*
S=c1[nH]nc(-c2ccccc2)n1/N=C/C=C/c1ccco1,3.2µM*,10,?,2.8µM*,-2,?
O=C(Nc1cccc(Cl)c1Cl)C12CC3CC(CC(C3)C1)C2,·,·,·,·,-4,·
N=c1n(CCCOc2ccc(Br)cc2)c2ccccc2n1CC(N)=O,2%,-14,16µM*,-15%,-1,18µM*
Cc1ccc(-c2nc(CN3CCN(CC(=O)Nc4cccc(C)c4C)CC3)co2)cc1,·,·,·,·,7,·
Cc1cccc(C(=O)Nc2ccc3nc(SCc4ccc(Br)cc4)sc3c2)c1,·,·,·,·,-12,·
O=C(Nc1ccc2ccccc2c1)c1ccc(Cl)cc1Cl,?,?,?,7.9µM*,-1,-16%
O=C(OCc1ncc(-c2ccc(F)cc2)o1)c1ccc(Cl)cc1,·,·,·,·,6,·
O=C(O)c1ccc(-n2c(-c3ccc(Br)cc3)n[nH]c2=S)cc1,2%,26,-5%,2%,-10,9%
O=Nc1c(O)n(Cc2cccc(Cl)c2)c2ccccc12,-22%,-68*,-28%,11%,5,1%
CCOC(=O)C1=C(C)OC2(O)c3ccccc3C(=O)C12O (stereo not drawn),0%,-6,21µM*,-14%,3,?
CCc1cccc(C)c1Nc1c(-c2ccc(SC)cc2)nc2sccn12,·,·,23µM*,·,4,?
CNC(=O)C1CCN(Cc2nc3ccccc3c(C)c2C(=O)OC)CC1,·,·,·,·,5,·
S=C(NCc1ccc(Cl)cc1)Nc1ccccc1,3.5µM*,-23,21µM*,2.2µM*,0,?
CC(Sc1nnnn1Cc1ccccc1)C(=O)c1cccc(Cl)c1 (stereo not drawn),·,·,·,·,-3,·
CC(Sc1n[nH]c(-c2cccs2)n1)C(=O)Nc1c(F)cccc1F (stereo not drawn),·,·,·,·,-1,·
CN(C)C(=S)NC(=O)C12CC3(C)CC(C)(CC(C)(C3)C1)C2,-23%,22,1.3µM*,2.5µM*,-6,-12%
O=C1c2cccc3cccc(c23)C(=O)N1CC1CCN(CC(O)COCc2ccc3c(c2)OCO3)CC1 (stereo not drawn),-23%,-81*,?,-21%,-8,?
CCCNC(=O)C1CN(C(=O)c2nn(-c3ccccc3)c(=O)c3ccccc23)c2ccccc2O1 (stereo not drawn),·,·,·,·,5,·
OCCC1CN(Cc2cnc(-c3ccc(Cl)cc3)nc2)CCN1C1CCCC1 (stereo not drawn),1%,-73*,15µM*,3%,-5,23µM*
CCc1ccc(N=CC23c4ccccc4C(c4ccccc42)C2C(=O)N(c4ccc(OC)cc4)C(=O)C23)cc1 (stereo not drawn),6%,-15,18µM*,-11%,-1,?
CC(C)(CNc1nc(-c2ccccc2)nc2ccccc12)N1CCOCC1,·,·,·,·,1,·
Cc1ccc(NC(=O)c2nc(S(=O)(=O)Cc3ccccc3F)ncc2Cl)cc1,·,·,0.89µM*,·,-3,1.3µM*
SMILES,Gal4-VP16 FLuc,IL1B secr inh,TDP1 cell noCPT,RORgamma inh,LDHA inh,TDP1 cell CPT
O=C(N/N=C/c1ccc[nH]1)c1ccccc1O,5.6µM*,-1,-10%,1.3µM*,-1,26%
COc1ccc(NC(=O)c2c(C)oc3ccc(O)c(CN4CCC(C)CC4)c23)cc1,·,·,15µM*,·,8,10µM*
CCOC(=O)c1c(NC(=O)c2cccs2)sc2c1CCCC2,-2%,-1,-31%,-5%,-4,0%
O=C(CSc1nnc(CNc2ccc(Cl)cc2)o1)Nc1nc2c(s1)CCCC2,?,-16,?,11µM*,-1,15µM*
O=C1NC2(C(=O)Nc3cccc(Cl)c3)CCC(=O)N2c2ccccc21 (stereo not drawn),·,·,·,·,-1,·
COc1ccc(C)cc1S(=O)(=O)NCC(c1ccco1)N1CCc2ccccc2C1 (stereo not drawn),·,-10,?,·,-2,29µM*
CCOc1ccc(C(=O)Nc2ccc3c(c2)OCO3)cc1OCC,3%,8,-8%,23%,2,-3%
CCCc1nnc2sc(COc3ccccc3OCC)nn12,·,·,·,·,-2,·
CCOC(=O)Cc1[nH]nc2c1C(c1ccsc1)C(C#N)=C(N)O2 (stereo not drawn),-19%,-65*,?,-1%,-14,?
O=C(Nc1ccc2ncccc2c1)c1ccccc1Cl,-3%,15,5%,-6%,-42*,8%
Cc1onc(-c2ccccc2)c1C(=O)OCC(=O)Nc1ccccc1Cl,·,-1,18µM*,·,-5,?
CCN(CC1CCCO1)S(=O)(=O)c1cccc(C#N)c1 (stereo not drawn),·,·,·,·,-6,·
